From PubChem BioAssay (NCATS)
Records with an inconclusive call do not appear. Values without a mark were called inactive. Calls come from the whole dose curve; as a rule, active = well fitted curve in the direction sought with a large enough effect; inconclusive = small, poorly fitted or top-dose-only effect, or another doubt; inactive = no such curve, though single readings can be large; an effect the other way counts as inactive or inconclusive.
% is set by controls: 0 for no effect and ±100 for the full control effect.

Assay: qHTS assay to identify small molecule inhibitors of chordoma cells - UCH-1 (AID 1259355); note: nearly all actives have a fitted effect of over 55% in size
Details: UCH-1 chordoma viability, CellTiter-Glo, 48 h, combination, with auranofin plus four topoisomerase inhibitors; series mostly up to 46.1 µM; activity, negative = inhibition: at the top concentration
In short: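 Luminescent ATP read-out (CellTiter-Glo, 30min at room temperature) measured viability of UCH-1 cells exposed for 48hr to test drugs at 15 concentrations, co-dosed with a five-agent combination of auranofin, camptothecin, doxorubicin, rubitecan and topotecan.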
In the case of `Cc1c(C)c2c(c(C)c1OC(=O)c1cccnc1)CC[C@@](C)(CCC[C@H](C)CCC[C@H](C)CCCC(C)C)O2`, the “activity, negative = inhibition” value is reported as -1.44%.
For `COc1nccnc1NS(=O)(=O)c1ccc(N)cc1`, the “activity, negative = inhibition” value was -57.3%.
For `Cc1cccc(Nc2ccccc2C(=O)O)c1C`, the “activity, negative = inhibition” value was -1.07%.
With `O=C(NCN1CCOCC1)c1cnccn1` the “activity, negative = inhibition” value was -15.6%.
In the case of `C[N+]1(C)CCCC(OC(=O)C(O)(c2ccccc2)c2ccccc2)C1` (stereo unspecified), the “activity, negative = inhibition” value is reported as -17.2% [at 20.6 µM].
In the case of `CCCNC(C)(C)COC(=O)c1ccccc1`, the “activity, negative = inhibition” value is reported as -2.27%.
For `CN1C(=O)CC(c2ccccc2)C1=O` (stereo unspecified), the “activity, negative = inhibition” value was -12.3%.
For `CC(C)CCCC(C)CCCC(C)CCCCC(C)CCCC(C)CCCC(C)C` (stereo unspecified), the “activity, negative = inhibition” value was 6.4%.
For `O=c1[nH]c(=O)n([C@H]2C[C@H](O)[C@@H](CO)O2)cc1I`, the “activity, negative = inhibition” value was -27.7% [at 20.6 µM].
In the case of `CN[C@@H]1[C@@H](O)[C@@H](O[C@@H]2[C@H](O)[C@H](O[C@H]3OC(CN)=CC[C@H]3N)[C@@H](N)C[C@H]2N)OCC1(C)O` (stereo partly specified), the “activity, negative = inhibition” value is reported as -11.2%.
With `Nc1ccc(S(=O)(=O)c2ccc(N)cc2)cc1` the “activity, negative = inhibition” value was -8.46%.
In the case of `NC(=O)N[C@@H](CCC(=O)O)C(=O)O`, the “activity, negative = inhibition” value is reported as -1.99%.
For `CCC(C)(CN(C)C)OC(=O)c1ccccc1` (stereo unspecified), the “activity, negative = inhibition” value was -3.79% [at 20.6 µM].
In the case of `C[C@@H]1O[C@@H](OC[C@H]2O[C@@H](Oc3c(-c4ccc(O)c(O)c4)oc4cc(O)cc(O)c4c3=O)[C@H](O)[C@@H](O)[C@@H]2O)[C@H](O)[C@H](O)[C@H]1O`, the “activity, negative = inhibition” value is reported as -5.5%.
With `COC(=O)N/N=C/c1c[n+]([O-])c2ccccc2[n+]1[O-]` the “activity, negative = inhibition” value was -26.4%.
In the case of `CCCCCCCCCCOc1cc2c(=O)c(C(=O)OCC)c[nH]c2cc1OCC`, the “activity, negative = inhibition” value is reported as -11.6%.
In the case of `CC(C)=CCC/C(C)=C/CO`, the “activity, negative = inhibition” value is reported as 5.58%.
With `C=CCN1C[C@H](C(=O)N(CCCN(C)C)C(=O)NCC)C[C@@H]2c3cccc4[nH]cc(c34)C[C@H]21` the “activity, negative = inhibition” value was -9.51%.

Assay: qHTS assay to identify small molecule inhibitors of chordoma cells - UCH-2 (AID 1259356)
Details: UCH-2 chordoma viability, CellTiter-Glo ATP luminescence, 48 h; series mostly up to 46.1 µM; activity change, negative = inhibition: at the top concentration
For `CC(=O)Oc1cccc(O)c1`, the “activity change, negative = inhibition” value was 20.9%.
With `CC(=O)N(CC(O)CN(C(C)=O)c1c(I)c(C(=O)NCC(O)CO)c(I)c(C(=O)NCC(O)CO)c1I)c1c(I)c(C(=O)NCC(O)CO)c(I)c(C(=O)NCC(O)CO)c1I` (stereo unspecified) the “activity change, negative = inhibition” value was 1.83% [at 20.6 µM].
With `CO[C@@]1(NC(=O)C(C(=O)O)c2ccc(O)cc2)C(=O)N2C(C(=O)O)=C(CSc3nnnn3C)CO[C@@H]21` (stereo partly specified) the “activity change, negative = inhibition” value was 23.7% [at 20.6 µM].
For `COc1ccc2cc(CCC(C)=O)ccc2c1`, the “activity change, negative = inhibition” value was -6.34% [at 20.6 µM].
For `CCCCCC(C)N` (stereo unspecified), the “activity change, negative = inhibition” value was 3.07%.
In the case of `NS(=O)(=O)c1cc(-c2nn[nH]n2)c(NCc2cccs2)cc1Cl`, the “activity change, negative = inhibition” value is reported as -6.73%.
With `NC(=O)CCCCC1CCSS1` (stereo unspecified) the “activity change, negative = inhibition” value was -21.7%.
With `Cc1ccsc1/C=C/C1=NCCCN1C` the “activity change, negative = inhibition” value was 3.07% [at 20.6 µM].
With `NC(=O)CC[C@@H](N)C(=O)O` the “activity change, negative = inhibition” value was 8.2%.
In the case of `O=c1[nH]cnc2nc[nH]c12`, the “activity change, negative = inhibition” value is reported as 7.15%.
For `CC(=O)NS(=O)(=O)c1ccc(N)cc1`, the “activity change, negative = inhibition” value was 6.5%.
With `O=C(O)CNC(=O)c1ccccc1I` the “activity change, negative = inhibition” value was -2.3%.
In the case of `CC(N)CCCC(C)(C)O` (stereo unspecified), the “activity change, negative = inhibition” value is reported as 3.79%.
With `CC1CCN(CCCC(=O)c2ccc(F)cc2)CC1` the “activity change, negative = inhibition” value was 1.05%.
For `CC(C)c1cc2c(cc1S(=O)(=O)O)[C@@]1(C)CCC[C@@](C)(C(=O)O)[C@@H]1CC2`, the “activity change, negative = inhibition” value was -1.04%.
For `NNc1nnc(NN)c2ccccc12`, the “activity change, negative = inhibition” value was 5.33%.
In the case of `CC(=O)Oc1cccc(C)c1`, the “activity change, negative = inhibition” value is reported as 11.8%.
In the case of `CN1CCCN=C1COC(=O)C(O)(c1ccccc1)C1CCCCC1` (stereo unspecified), the “activity change, negative = inhibition” value is reported as 7.97%.
In the case of `COc1ccc(-c2cc(=O)c3c(O)cc(O[C@@H]4O[C@H](CO[C@@H]5O[C@@H](C)[C@H](O)[C@@H](O)[C@H]5O)[C@@H](O)[C@H](O)[C@H]4O)cc3o2)cc1O`, the “activity change, negative = inhibition” value is reported as 8.26%.
For `Cc1c(C)c2c(c(C)c1OC(=O)c1cccnc1)CC[C@@](C)(CCC[C@H](C)CCC[C@H](C)CCCC(C)C)O2`, the “activity change, negative = inhibition” value was 13.3%.
With `COc1nccnc1NS(=O)(=O)c1ccc(N)cc1` the “activity change, negative = inhibition” value was 3.49%.
In the case of `Cc1cccc(Nc2ccccc2C(=O)O)c1C`, the “activity change, negative = inhibition” value is reported as 5.7%.
For `O=C(NCN1CCOCC1)c1cnccn1`, the “activity change, negative = inhibition” value was 2.73%.
